# PubChem BioAssay AID624202 (National Center for Advancing Translational Sciences (NCATS), 2012)
# Among all 380,000 compounds or so, about 4,000 (1.1%) were called active. Not shown: some 3% with an inconclusive outcome. Calls follow the shape of the dose curve; as a rule, active = well fitted activation curve with a large enough effect; inconclusive = small, poorly fitted or top-dose-only effect; inactive = no such curve, though single readings can be large or run the other way. The list comes from a sample in which actives are over-represented; it also holds similar structures and randomly drawn compounds.
# Experiment: qHTS Assay to Identify Small Molecule Activators of BRCA1 Expression; also: nearly all actives have a fitted effect of over 80% in size
# Conditions: MCF7-BRCA1-FFLuc reporter, luminescence, 48 h
# Description: Functionally, BRCA1 has been implicated in a wide array of cellular activities, including DNA damage repair, cell-cycle checkpoint control, growth inhibition, apoptosis, transcriptional regulation, chromatin remodeling, protein ubiquitylation, and mammary stem cell self-renewal and differentiation. Reduction in BRCA1 levels is associated with an increase in tumor growth and resistance to anti-estrogenic agents, such as tamoxifen, while an increase in BRCA1 expression leads to cell growth arrest and apoptosis. […] The frequent loss of BRCA1 expression in invasive breast cancers in the absence of somatic mutation has been attributed to numerous mechanisms, including hypermethylation of the BRCA1 promoter, exaggerated ubiquitylation of BRCA1 protein, and improper intracellular localization. […]
# 5microl of MCF7-BRCA1-FFLuc cell suspension (400 cells/microl in phenol-red free MEM) are dispensed into Greiner white solid bottom 1536-well assay plates, yielding a final well density of 2000 cells/well. […] The NCGC in-house luciferase substrate reagent, Buglite, is then added (2.5microl) and plates incubated for 15 minutes, before being transferred to a ViewLux high-throughput CCD imager (PerkinElmer) wherein single end-point measurements of luminescence are acquired using a clear filter. […]
# Potency is read from the fitted curve at half-maximal effect.
row,Compound,Potency
1,O=C(OCC(=O)c1cccs1)C1=COCCO1,15.8 µM (active)
